# Screening data (PubChem BioAssay)
# A selection: hits, their analogues and other compounds. The true share with any hit is near 3%.
# PfHsp90 set2: inhibits growth of yeast expressing Plasmodium falciparum Hsp90; S. cerevisiae expressing PfHsp90, BacTiter-Glo ATP, 48 h; yeast lacking PDR1 and PDR3 efflux regulators; inhibition, % at 9.4 µM; hit rate 0.32% among 310,000;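 active = every replicate shows inhibition above about 80%, whatever the replicate mean, limit read from the data; inconclusive = mean inhibition reaches the set limit but some replicate falls short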
# Glyco luc inh: N-linked glycosylation inhibition; D54 ERlucT glycosylation luciferase reporter, 24 h; percent of 100 nM tunicamycin response; reporter increase, % at 12.5 µM; hit rate 0.23% among 360,000; AID 588692;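 active = mean luciferase reporter signal, scaled so untreated is 0 and the glycosylation-blocking control 100, at or above a set limit in every replicate; inconclusive = mean reaches the limit but not every replicate does; inactive = mean below the limit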;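 also: luciferase carries N-glycosylation sites so blocking glycosylation raises the light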
# Vif inh: blocks HIV Vif function; AID 602346; hit rate 0.35% among 340,000; HEK293T cells, Vif self-association by quenched fluorescence, imaging, 24 h; inhibition, % at 7.49 µM; in the data active = inhibition above about 50%, passing the limit was not always enough; inconclusive = no clear call, values can overlap the other calls; inactive = below about 31%
# esBAF inh: inhibitors of esBAF chromatin remodeling in mouse ES cells; Bmi1-luciferase knock-in reporter, 24 h; 100% = twice the neutral-well signal; reporter increase, % at 12.5 µM; hit rate 2% among 350,000; AID 602393; in the data active = activation above about 40%; inconclusive = no clear call, values can overlap the other calls;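 also: a rise in the Bmi1 reporter signal indicates esBAF inhibition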
# Wnt bcat act: activators of Wnt/beta-catenin signaling | activation, % at 9.35 µM | Wnt/beta-catenin reporter cell assay, activator, plate reader | hit rate 1.2% among 300,000 | AID 743398; in the data active = activation above about 30%, passing the limit was not always enough; inconclusive = no clear call, values can overlap the other calls
# MITF act: increases MITF-driven TRPM1 promoter luciferase signal. SK-MEL-5 TRPM1-promoter luciferase, 24 h; % of positive control, neutral wells = 0. activation, % at 12.5 µM. hit rate 0.75% among 300,000;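 active = mean activation of at least 80% with every replicate also reaching 80%; inconclusive = mean reaches 80% but some replicate falls short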
# A number is an active result; - = inactive; ? = inconclusive; . = no result given.
SMILES,PfHsp90 set2,Glyco luc inh,Vif inh,esBAF inh,Wnt bcat act,MITF act
COc1ccc(C(=O)NCCn2cc(SCC(=O)NCC3CCCO3)c3ccccc32)cc1 (stereo unspecified),-,-,-,.,-,-
CN1C/C(=C/c2ccsc2)C(=O)/C(=C/c2ccsc2)C1,-,-,-,-,-,-
O=C(NC1Cc2ccccc2C1)[C@@H]1[C@@H](CO)[C@@H]2Cn3c(cccc3=O)[C@@H]2N1C(=O)C1CCC1,.,.,.,-,.,.
Cc1ccc(C(=O)NCCc2c[nH]c3ccccc23)c(C)c1,-,-,-,70.7,-,-
Oc1ccc(-c2csc(Nc3ccccn3)n2)cc1O,-,-,-,-,-,.
O=C(O)c1cc(-c2ccc(/C=C3\NC(=O)N(c4ccccc4)C3=O)o2)ccc1Cl,-,-,-,-,-,-
O=C(CNC(=O)c1ccccc1)OCC(=O)N1N=C(c2ccc(Cl)cc2)CC1c1ccco1 (stereo unspecified),-,-,-,.,40.8,-
O=c1cc(-c2ccccc2Cl)oc2cccc(O)c12,-,-,-,-,-,-
Cc1sc2ncn(CC(=O)N3CCN(c4ccccn4)CC3)c(=O)c2c1S(=O)(=O)N1CCCCC1,-,-,-,-,-,-
CN(C)CCCNc1ncnc2c1c(-c1ccccc1)cn2-c1ccccc1,-,-,-,-,-,-
CCN(CC)c1ccc(NC(=O)c2c(OC)cccc2OC)c(C)c1,.,-,-,-,-,.
CC(C)n1nnnc1SCC(=O)N1N=C(c2cccs2)CC1c1cccs1 (stereo unspecified),-,-,-,71.1,-,-
Cc1noc(C)c1S(=O)(=O)N(C)C[C@H]1Oc2ccc(NS(=O)(=O)c3ccc(F)cc3)cc2CC(=O)N([C@H](C)CO)C[C@@H]1C,.,.,.,-,.,.
CCCCn1cnc2sc(-c3ccccc3)cc2c1=O,-,-,-,.,.,91
CNc1nc2c(-c3ccc(Cl)cc3)nnn2c2ccccc12,-,-,-,-,-,-
c1ccc2c(c1)ncn2CCCCOc1ccc2c(c1)CCC2,.,-,-,-,.,.
C[C@H]1CN([C@@H](C)CO)C(=O)Cc2cc(NC(=O)CCC(F)(F)F)ccc2O[C@@H]1CN(C)Cc1ccc(Cl)c(Cl)c1,.,.,.,-,.,.
Cc1cccc(C)c1OCc1cc(C(=O)N2CCC(c3ccccc3)CC2)no1,-,-,-,-,-,-
O=C1Nc2ccccc2CCC1Sc1nnc(-c2ccc(Cl)cc2)s1 (stereo unspecified),.,-,-,-,.,-
Cc1cnc(C(=O)OCC(=O)c2c[nH]c3ccccc23)cn1,-,-,-,-,-,-
COc1ccc([C@@H]2CC=C(C(=O)O)[C@H](c3ccc(Cl)cc3)N2S(=O)(=O)c2ccc(Cl)cc2)cc1,-,-,-,-,-,-
N#CC1CC(c2ccc([N+](=O)[O-])cc2)=NN1c1ccc([N+](=O)[O-])cc1 (stereo unspecified),-,-,89,-,-,-
COc1cc(OC)cc(C(=O)Nc2ccc3nc4n(c(=O)c3c2)CCCCC4)c1,-,-,-,52.8,-,-
O=C1Nc2ccccc2/C1=C/c1cccnc1,-,-,-,.,-,-
COc1cccc(-c2cc(C(=O)NC3CCCC3)no2)c1,-,-,-,.,.,-
SMILES,PfHsp90 set2,Glyco luc inh,Vif inh,esBAF inh,Wnt bcat act,MITF act
COc1ccc(CCNC(=O)c2ccc(N(C)S(=O)(=O)c3ccc(C)cc3)cc2)cc1,-,-,.,.,-,-
CC[n+]1c(/C=C/c2ccc(N(C)C)cc2)ccc2ccccc21,-,-,-,.,.,-
CCCOc1ccc(-c2cnc(N)s2)cc1,-,-,.,76.2,-,87.6
COc1cccc(C=Cc2nccc3ccccc23)c1OC,.,-,-,-,59,.
COc1ccc(-c2ccc(C(c3c(C)[nH][nH]c3=O)c3c(C)[nH][nH]c3=O)o2)c([N+](=O)[O-])c1,-,34,-,.,-,-
COc1ccc(C(=O)/C=C2/C(=O)Nc3ccccc32)cc1,-,?,-,-,-,-
O=C(COC(=O)c1ccc2c(c1)OCCO2)Nc1cc(Cl)ccc1Cl,-,-,-,.,.,-
Clc1nssc1=Nc1ccc(Br)cc1,105,-,-,.,-,-
CC1(C)CC(=O)C2=C(C1)N(Cc1ccco1)C(=O)NC2(C(F)(F)F)C(F)(F)F,-,-,54,-,.,-
CCN(CC)c1ccc(/C=C/c2cccc[n+]2C)c(OC)c1,-,28,.,-,-,.
COC(=O)C1CCN(S(=O)(=O)c2c(C)n(C)c(=O)n(C)c2=O)CC1,-,-,.,-,48,-
O=c1c2cnn(-c3ccccc3)c2ncn1CCc1ccccc1,-,-,-,.,-,-
Nn1c(Cc2ccccc2)nc2ccccc2c1=O,-,-,-,-,-,-
COc1ccc(-c2cnc3cccnn23)cn1,.,-,-,-,-,.
COc1ccc(C2=NN(C(C#N)c3ccc(OC)c(OC)c3)C(c3ccccc3)C2)cc1 (stereo unspecified),-,-,-,50.6,61.0,-
C[C@H]1CN([C@@H](C)CO)C(=O)Cc2cc(N(C)C)ccc2O[C@@H]1CN(C)Cc1ccc(C(=O)Nc2ccccc2N)cc1,.,.,.,-,.,.
Cc1ccccc1-n1c(O)c(/C=C/C=Nc2ccccc2)c(=O)[nH]c1=O,-,-,-,.,.,-
O=C(Nc1cccc(O)c1)c1cccc(S(=O)(=O)N2CCCCCC2)c1,-,-,-,53,-,-
CCCCCn1cnc2sc(CC)cc2c1=O,-,-,-,.,-,-
Cc1nnc(SCc2ccc3c(c2)OCO3)s1,.,-,-,51,.,-
CCOCC(=O)Nc1nc2ccc(OCC)cc2s1,-,-,-,-,45.7,-
Cc1nc2ccccc2n1CC(O)COc1ccc(Br)cc1 (stereo unspecified),-,-,-,.,-,-
Cc1c(OCc2ccc([N+](=O)[O-])cc2)ccc2c3c(c(=O)oc12)CCC3,-,-,-,.,-,112
CCOc1ccccc1NC(=O)CN1C(=O)C(C)SC(C)C1=O (stereo unspecified),.,-,-,.,39,-
C=CCNC(=S)N1CCN(c2ccc([N+](=O)[O-])cc2)CC1,-,-,-,-,-,-
SMILES,PfHsp90 set2,Glyco luc inh,Vif inh,esBAF inh,Wnt bcat act,MITF act
O=C(N/N=C\c1ccccn1)c1ccccc1O,-,-,?,.,36,-
COc1ccc(OCc2cc(C(=O)N(C)C(C)c3ccon3)no2)c(Cl)c1 (stereo unspecified),-,-,-,73.5,-,-
Clc1ccc(C=NN2CCCCCC2)cc1Cl,-,-,-,.,55.6,-
c1ccc(-c2nnc(-c3ccccn3)nc2NC2CCCCC2)cc1,103.3,-,-,.,-,-
Nn1c(COc2ccc(Cl)cc2)nc2ccccc2c1=O,-,-,-,?,-,99
CCOC(=O)N1CCN(C(=O)c2cc3ccccc3o2)CC1,-,-,-,-,-,.
O=C(OCC(=O)N1CCN(C(=O)c2ccco2)CC1)c1cc(-c2cccc(Br)c2)nc2ccccc12,100.4,-,-,-,-,-
CCOC(=O)c1ccc(NC(=O)CC2NCCNC2=O)cc1 (stereo unspecified),-,-,.,-,-,-
Cn1ncc2cc(NC(=S)NC(=O)c3ccccc3)ccc21,.,-,-,48,.,-
Cc1ccc2c(c1)n([O-])c1c([n+]2=O)CCCC1,-,-,-,-,-,-
